# Reference: PubChem BioAssay (NCI)
# The panel holds about 83,000 compounds, 20% with a hit somewhere; the sample as a whole holds those more often.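 96-well plates, one dose, 48 hours. Percent growth reported; active if below 10.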 Unmarked numbers belong to inactive results. Calls of active or inactive are those of the source.
# Tested on: HL-60(TB) leukemia
# Assay: NCI-60 one-dose screen, 48 h (100 = growth as untreated, 0 = no growth, -100 = all killed)
# Conditions: 10 µM unless noted
row,SMILES,growth
1,CC12CC[C@@H]3[C@]4(C)COC(c5cn[nH]c5-c5cccc(Cl)c5)O[C@@H]4CC[C@@]3(C)[C@@H]1CC(C1=CCOC1=O)O2 (stereo partly specified),22.3%
2,Cc1ccc(/C=C/C(=O)c2ccc(S(=O)(=O)NCCNc3nc(N(C)C)nc(N4CCOCC4)n3)cc2)cc1,30.7%
3,Cc1ccc(O)cc1Nc1nc(SCCN2CCOCC2)nc2c1cnn2CC(Cl)c1ccc(Br)cc1 (stereo unspecified),-49.7% (active)
4,COc1cccc(/C=N/NC(=O)c2ccc3nc(-c4ccc(Cl)cc4)[nH]c3c2)c1O,-43.4% (active)
5,C=C1CCC2C3(C)COC(c4cccc(F)c4)OC3CCC2(C)C1CC(O)C1=CCOC1=O (stereo unspecified),66.7%
6,CCCSc1nc(Nc2ccc(S(N)(=O)=O)cc2)c(C#N)c(-c2cc(OC)c(OC)c(OC)c2)n1,-40.3% (active)
7,O=C1S/C(=C\c2ccc([N+](=O)[O-])cc2)C(=O)N1CCN1CCCCC1,98.6%
8,COc1cc(/C=C/C(=O)c2cc(OC)c(OC)c(OC)c2)ccc1Oc1nc(Nc2ccc(F)cc2)nc(N(C)C)n1,-7.15% (active)
9,CC(=O)Oc1ccccc1C(=O)[Se]CC(=O)Nc1cccc(C(F)(F)F)c1,-14.9% (active)
10,C#CCCCNCCNc1ccnc2cc(Cl)ccc12,46.8%
11,COc1ccc(NC(=O)Nc2ccc(OCC(=O)N=Nc3c(O)[nH]c4ccc([N+](=O)[O-])cc34)cc2)cc1,99%
12,Cc1nc(Nc2ccccn2)sc1C1=NNC(c2ccccc2F)C1 (stereo unspecified),4.96% (active)
13,COc1ccc(/C(C)=N/N=C2C(=O)N(C)c3ccc(Br)cc32)cc1S(N)(=O)=O,99%
14,Cc1cccc(/C=C/c2ccc(NC(=S)NCCCCN(C)C)cc2)c1,-37.7% (active)
15,O=C(CSc1nnc(-c2c[nH]c3ccccc23)n1-c1ccccc1)Nc1ccc(C(=O)/C=C/c2cccc([N+](=O)[O-])c2)cc1,86.8%
16,O=C(Nc1nc2ccccc2s1)Nc1ccccc1Cl,97.4%
17,Cc1ccc(S(=O)(=O)c2nc(S(=O)(=O)c3ccc(C)cc3)c(Cl)s2)cc1,15.9%
18,CCCCc1c(Nn2cnnn2)no[n+]1[O-],37.9%

row,SMILES,growth
1,C/C(=N\N=C1/C(=O)Nc2ccc(Cl)cc21)c1ccc2c(c1)Nc1ccccc1S2,8.43% (active)
2,O=C(O)c1ccc(-c2ccc(/C=N/NC(=O)c3[nH]c4ccc(Br)cc4c3-c3ccccc3)s2)cc1,-5.49% (active)
3,O=C(NNC(=O)c1ccc(OCc2nc3ccc(Cl)cc3[nH]2)cc1)Nc1ccc(Cl)c(C(F)(F)F)c1,74.8%
4,COc1ccc(-c2ccnc(SCc3cc4ccccc4[nH]c3=O)n2)cc1,34.1%
5,Cc1ccc([N+](=O)[O-])c(C(=O)Nc2ccc(-c3ccc4c(c3)NC(=O)/C4=C\c3ccc[nH]3)cc2)c1,49.5%
6,O=C(N/N=C/c1ccc(Cl)cc1)c1ccc(OCc2nc3ccc(Cl)cc3[nH]2)cc1,81.7%
7,O=C(N=Nc1c(O)[nH]c2ccc([N+](=O)[O-])cc12)c1ccc2nc(-c3ccccc3)[nH]c2c1,84.7%
8,Cn1cc(-c2cc3nc(-c4c[nH]c5ccccc45)cc(N)n3n2)c2ccccc21,-41.2% (active)
9,O=c1[nH]c2ccccc2cc1CSc1ccc(Nc2nccc(-c3ccc(C(F)(F)F)cc3)n2)cc1,69.5%
10,O=C(Nc1ccc(-c2ccc3c(c2)NC(=O)/C3=C\c2ccc[nH]2)cc1)Nc1ccc(Cl)c(C(F)(F)F)c1,4.76% (active)
11,COc1ccc(C2=Nc3c(N)nc(N)nc3NC(c3ccc(Oc4nc(Nc5ccc(F)cc5)nc(N(C)C)n4)c(OC)c3)C2)cc1 (stereo unspecified),32.6%
12,COc1cc(-c2ccc(/C=N/NC(=O)c3[nH]c4ccc(Br)cc4c3-c3ccccc3)s2)cc(OC)c1OC,99%
13,COc1cc(NC(=O)CSc2nnc(-c3ccc(-c4nc5ccc(Cl)cc5[nH]4)cc3)o2)cc(OC)c1OC,8.77% (active)
14,Cc1cccc(NC(=O)CN2CCN(c3ncnc4c3cnn4-c3ccccc3)CC2)c1,88.3%
15,Nc1cc(-c2c[nH]c3ccc(F)cc23)nc2cc(-c3c[nH]c4ccccc34)nn12,-0.0986% (active)
16,COc1ccc2nc(Nc3cccc(NC(=O)c4ccc(CN5CCCN(C)CC5)c(C(F)(F)F)c4)c3)ccc2c1,-28% (active)
17,O=c1[nH]n(C(=S)N/N=C/c2ccc(F)cc2)c(=O)c2ccccc12,44.7%
18,O=c1oc2ccc(-c3ccc(F)cc3F)cc2c(=O)n1-c1ccc(Cl)c(C(F)(F)F)c1,1.38% (active)
